Results taken from PubChem BioAssay (Tox21).
Records with an inconclusive call do not appear. Active and inactive are the calls of the source. Unless noted, calls come from the whole dose curve; as a rule, active = well fitted curve in the direction sought with a large enough effect in the repeat runs; inconclusive = weak or mixed curves; inactive = no such curve, though single readings can be large; an effect the other way counts as inactive or inconclusive.

How the values were obtained:
[1] = Human pregnane X receptor (PXR) small molecule agonists, qHTS cell viability counter screen (AID 1346977); note: nearly all actives have a fitted effect of over 50% in size; note: potency is the fitted concentration of half-maximal effect
How it was run: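 HepG2 cells stably carrying the PXR-Luc reporter are cultured with 5% charcoal-stripped FBS and treated with compounds for 24hr. CellTiter-Fluor is added at 23hr and fluorescence is read after 1hr.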

[2] = Caspase-3/7 induction in HepG2 cells by small molecules, qHTS assay (AID 1346978); note: nearly all actives have a fitted effect of over 15% in size
How it was run: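 Wild-type HepG2 cells (2,000/well) were settled 5 h at 37 C, 5% CO2, then exposed to compounds in DMSO for 17 h. Caspase-3/7 activity was read by luminescence 30 min after adding Caspase-Glo 3/7 reagent at room temperature.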

[3] = Caspase-3/7 induction in CHO-K1 cells by small molecules, qHTS cell viability counter screen (AID 1346979); note: nearly all actives have a fitted effect of over 35% in size
How it was run: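 Seeding: 1,500 CHO-K1 cells/well. Rest: 5hr, 37C. Treatment: compounds in DMSO, 16hr. Read: CellTiter-Fluor, 1hr, fluorescence.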

[4] = Caspase-3/7 induction in CHO-K1 cells by small molecules, qHTS assay (AID 1346980); note: nearly all actives have a fitted effect of over 15% in size
How it was run: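 Wild-type cells were seeded at 1,500 per well and settled 5 hr at 37 C, 5% CO2, then exposed to DMSO-dissolved compounds for 17 hr. Caspase-Glo 3/7 reagent was added, and luminescence was read after 30min at room temperature.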

[5] = Caspase-3/7 induction in HepG2 cells by small molecules, qHTS cell viability counter screen (AID 1346981); note: series mostly up to about 92 µM; nearly all actives have a fitted effect of over 30% in size
How it was run: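 Viability determined by CellTiter-Fluor fluorescence in HepG2 wells also used for the luminescent Caspase-Glo 3/7 read. Compounds were present for 16 hr at 37 C, 5% CO2 before reagent addition.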

[6] = target: Nuclear receptor subfamily 1 group I member 2 (Homo sapiens) (UniProt O75469); test: Human pregnane X receptor (PXR) small molecule agonists, qHTS assay (AID 1346982); note: nearly all actives have a fitted effect of over 35% in size; note: potency is the fitted concentration of half-maximal effect
Nuclear receptor subfamily 1 group I member 2 (Homo sapiens), sequence (O75469 whole entry, looked up): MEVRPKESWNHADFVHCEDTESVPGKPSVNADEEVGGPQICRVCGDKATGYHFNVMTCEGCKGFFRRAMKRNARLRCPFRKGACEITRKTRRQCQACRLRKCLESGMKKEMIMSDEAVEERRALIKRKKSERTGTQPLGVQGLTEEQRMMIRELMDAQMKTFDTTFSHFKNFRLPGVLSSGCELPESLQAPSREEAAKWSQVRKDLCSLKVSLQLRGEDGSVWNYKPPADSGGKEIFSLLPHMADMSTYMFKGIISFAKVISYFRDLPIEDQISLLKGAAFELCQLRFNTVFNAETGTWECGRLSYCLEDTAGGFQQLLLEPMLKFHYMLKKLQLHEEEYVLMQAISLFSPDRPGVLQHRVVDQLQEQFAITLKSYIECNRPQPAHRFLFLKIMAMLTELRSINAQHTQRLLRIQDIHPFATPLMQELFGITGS
How it was run: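 Compound-induced hPXR transactivation of a CYP3A4 luciferase reporter was scored in HepG2 PXR-Luc cells over 24 hr at 37 C, 5% CO2, by luminescence.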

[7] = target: Acetylcholinesterase (Homo sapiens) (UniProt P22303); test: Acetylcholinesterase (AChE) small molecule antagonists: colormetric cell-based qHTS assay (AID 1347395; calls by dose curve; note: nearly all actives have a fitted effect of over 30% in size; note: potency is the fitted concentration of half-maximal effect)
Acetylcholinesterase (Homo sapiens), sequence (P22303 whole entry, looked up): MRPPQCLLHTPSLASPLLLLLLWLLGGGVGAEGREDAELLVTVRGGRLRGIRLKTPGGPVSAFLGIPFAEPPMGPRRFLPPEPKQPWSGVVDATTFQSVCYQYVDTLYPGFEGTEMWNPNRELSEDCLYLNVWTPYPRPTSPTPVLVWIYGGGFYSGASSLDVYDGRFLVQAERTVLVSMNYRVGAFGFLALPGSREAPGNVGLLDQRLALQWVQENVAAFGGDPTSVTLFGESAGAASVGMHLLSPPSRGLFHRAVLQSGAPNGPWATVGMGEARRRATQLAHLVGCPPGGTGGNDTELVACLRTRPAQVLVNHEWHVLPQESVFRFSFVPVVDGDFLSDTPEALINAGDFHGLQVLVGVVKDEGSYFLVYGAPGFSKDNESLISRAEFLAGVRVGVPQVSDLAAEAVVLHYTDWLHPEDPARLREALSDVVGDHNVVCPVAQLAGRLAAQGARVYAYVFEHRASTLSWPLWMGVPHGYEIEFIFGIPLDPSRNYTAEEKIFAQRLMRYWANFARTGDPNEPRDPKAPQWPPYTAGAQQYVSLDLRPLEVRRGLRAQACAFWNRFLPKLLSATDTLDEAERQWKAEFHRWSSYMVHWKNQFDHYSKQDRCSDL
How it was run: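 Quantitative HTS in attached SH-SY5Y cells: 30 min compound exposure, then 90 min with acetylthiocholine and DTNB at 37 C; colour from thiocholine reports AChE activity.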

[8] = target: Acetylcholinesterase (Homo sapiens) (UniProt P22303); test: Acetylcholinesterase (AChE) small molecule antagonists: enzyme-based qHTS assay (AID 1347397; calls by dose curve; note: nearly all actives have a fitted effect of over 55% in size; note: potency is the fitted concentration of half-maximal effect); details: Potency: AChE enzyme activity inhibition
How it was run: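 Human recombinant acetylcholinesterase; substrate acetylthiocholine; thiocholine quantified with DTNB (colorimetric). Compound preincubation 30 min RT; reaction 10 min RT.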

[9] = target: Acetylcholinesterase (Homo sapiens) (UniProt P22303); test: Acetylcholinesterase (AChE) small molecule antagonists: fluorescence cell-based qHTS assay (AID 1347398; calls by dose curve; note: nearly all actives have a fitted effect of over 50% in size; note: potency is the fitted concentration of half-maximal effect); details: Potency: AChE activity
How it was run: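 Thiocholine generated from acetylthiocholine by SH-SY5Y cell AChE is detected with Thiolite Green (Ex/Em 490/520 nm) after 40 min at room temperature, following 30 min compound pretreatment at 37 C.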

[10] = target: Acetylcholinesterase (Homo sapiens) (UniProt P22303); test: Acetylcholinesterase (AChE) small molecule antagonists: enzyme-based qHTS assay with human liver microsomes (AID 1347399; calls by dose curve; note: nearly all actives have a fitted effect of over 60% in size; note: potency is the fitted concentration of half-maximal effect); details: Potency: qHTS inhibition
How it was run: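 Recombinant human AChE (50 mU/mL in the enzyme mix) and human liver microsomes (0.25 mg/mL final) were preincubated with compound and NADPH (0.25 mg/mL final) for 30 min at 37 C. Acetylthiocholine/DTNB was then added; thiocholine was read colorimetrically after 10 min at room temperature.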

[11] = target: Cytochrome P450 2D6 (Homo sapiens) (UniProt P10635); test: Cytochrome P450 Family 2 Subfamily D Member 6 (CYP2D6) small molecule antagonists: luciferase reporter qHTS assay (AID 1671196); note: nearly all actives have a fitted effect of over 50% in size; note: potency is the fitted concentration of half-maximal effect; for activity change, negative = inhibition: series mostly up to about 120 µM
Cytochrome P450 2D6 (Homo sapiens), sequence (P10635 whole entry, looked up): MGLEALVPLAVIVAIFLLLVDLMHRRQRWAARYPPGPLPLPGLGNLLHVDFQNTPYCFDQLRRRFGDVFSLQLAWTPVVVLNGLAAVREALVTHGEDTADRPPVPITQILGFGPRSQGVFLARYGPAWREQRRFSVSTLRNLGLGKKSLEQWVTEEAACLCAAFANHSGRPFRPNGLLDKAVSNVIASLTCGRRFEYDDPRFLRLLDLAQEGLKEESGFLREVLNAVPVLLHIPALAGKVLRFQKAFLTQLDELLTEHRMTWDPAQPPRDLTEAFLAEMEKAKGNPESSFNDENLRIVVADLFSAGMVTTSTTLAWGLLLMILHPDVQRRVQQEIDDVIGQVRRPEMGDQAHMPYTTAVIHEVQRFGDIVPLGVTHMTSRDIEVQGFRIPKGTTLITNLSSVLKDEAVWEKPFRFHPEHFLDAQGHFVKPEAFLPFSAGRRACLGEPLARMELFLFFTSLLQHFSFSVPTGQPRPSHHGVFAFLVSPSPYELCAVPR
How it was run: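 Each well received CYP2D6 with its proluciferin substrate and chemical, sat 10 min, then got NADPH regeneration solution for 1 h at room temperature. Luminescence in RLU served as the activity measure.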

[12] = target: Cytochrome P450 2C9 (Homo sapiens) (UniProt P11712); test: Cytochrome P450 Family 2 Subfamily C Member 9 (CYP2C9) small molecule antagonists: luciferase reporter qHTS assay (AID 1671198); note: nearly all actives have a fitted effect of over 50% in size; note: potency is the fitted concentration of half-maximal effect; for activity change, negative = inhibition: series mostly up to about 120 µM
Cytochrome P450 2C9 (Homo sapiens), sequence (P11712 whole entry, looked up): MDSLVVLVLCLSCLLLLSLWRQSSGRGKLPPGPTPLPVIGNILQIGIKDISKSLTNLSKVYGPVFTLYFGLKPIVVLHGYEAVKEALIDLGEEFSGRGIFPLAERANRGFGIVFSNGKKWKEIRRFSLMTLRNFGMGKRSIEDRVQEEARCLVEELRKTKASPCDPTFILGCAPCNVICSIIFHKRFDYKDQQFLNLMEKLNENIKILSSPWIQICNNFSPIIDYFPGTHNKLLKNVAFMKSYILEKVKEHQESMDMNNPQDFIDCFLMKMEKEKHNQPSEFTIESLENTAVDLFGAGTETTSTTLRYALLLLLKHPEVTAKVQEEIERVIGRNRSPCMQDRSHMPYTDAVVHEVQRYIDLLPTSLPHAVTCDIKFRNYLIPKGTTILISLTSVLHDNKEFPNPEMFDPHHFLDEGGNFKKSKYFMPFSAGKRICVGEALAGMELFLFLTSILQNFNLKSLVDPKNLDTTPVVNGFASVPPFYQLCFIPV
How it was run: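 CYP2C9 activity was measured with a P450-Glo proluciferin substrate. Enzyme–substrate mix was held with compound for 10 min at room temperature, then NADPH regeneration solution was added for 1 h at 37C. Luciferin product was read as luminescence.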

[13] = target: Cytochrome P450 1A2 (Homo sapiens) (UniProt P05177); test: Cytochrome P450 Family 1 Subfamily A Member 2 (CYP1A2) small molecule antagonists: luciferase reporter qHTS assay (AID 1671199); note: nearly all actives have a fitted effect of over 50% in size; note: potency is the fitted concentration of half-maximal effect; for activity change, negative = inhibition: series mostly up to about 120 µM
Cytochrome P450 1A2 (Homo sapiens), sequence (P05177 whole entry, looked up): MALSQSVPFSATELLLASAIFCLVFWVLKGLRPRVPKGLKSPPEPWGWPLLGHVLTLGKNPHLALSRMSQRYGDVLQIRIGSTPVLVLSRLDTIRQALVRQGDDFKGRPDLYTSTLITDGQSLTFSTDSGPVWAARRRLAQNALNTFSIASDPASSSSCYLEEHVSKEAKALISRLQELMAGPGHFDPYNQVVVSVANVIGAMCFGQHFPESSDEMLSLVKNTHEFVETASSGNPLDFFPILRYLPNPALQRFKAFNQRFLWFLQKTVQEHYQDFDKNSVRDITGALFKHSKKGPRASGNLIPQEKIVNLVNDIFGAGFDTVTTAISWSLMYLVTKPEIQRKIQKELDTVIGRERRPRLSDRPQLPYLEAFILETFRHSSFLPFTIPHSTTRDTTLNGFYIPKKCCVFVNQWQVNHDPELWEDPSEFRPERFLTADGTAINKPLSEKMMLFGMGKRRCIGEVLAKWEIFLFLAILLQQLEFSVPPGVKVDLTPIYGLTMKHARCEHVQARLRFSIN
How it was run: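 Enzymatic CYP1A2 assay, human, luminescent: 10 min compound–enzyme–substrate preincubation, 1 h NADPH-dependent turnover, 20 min detection step, room temperature throughout. Reduced light indicates lower CYP1A2 activity.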

[14] = target: Voltage-gated inwardly rectifying potassium channel KCNH2 (Homo sapiens) (UniProt Q12809); test: Human Ether-a-go-go-Related Gene (hERG) channel small molecule antagonists: fluorescence cell-based qHTS assay (AID 1671200); note: nearly all actives have a fitted effect of over 50% in size; note: potency is the fitted concentration of half-maximal effect;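 for activity change, negative = inhibition: hERG-expressing U2OS cells given a thallium stimulus after FluxOR II dye loading; series mostly up to about 77 µM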
Voltage-gated inwardly rectifying potassium channel KCNH2 (Homo sapiens), sequence (Q12809 whole entry, looked up): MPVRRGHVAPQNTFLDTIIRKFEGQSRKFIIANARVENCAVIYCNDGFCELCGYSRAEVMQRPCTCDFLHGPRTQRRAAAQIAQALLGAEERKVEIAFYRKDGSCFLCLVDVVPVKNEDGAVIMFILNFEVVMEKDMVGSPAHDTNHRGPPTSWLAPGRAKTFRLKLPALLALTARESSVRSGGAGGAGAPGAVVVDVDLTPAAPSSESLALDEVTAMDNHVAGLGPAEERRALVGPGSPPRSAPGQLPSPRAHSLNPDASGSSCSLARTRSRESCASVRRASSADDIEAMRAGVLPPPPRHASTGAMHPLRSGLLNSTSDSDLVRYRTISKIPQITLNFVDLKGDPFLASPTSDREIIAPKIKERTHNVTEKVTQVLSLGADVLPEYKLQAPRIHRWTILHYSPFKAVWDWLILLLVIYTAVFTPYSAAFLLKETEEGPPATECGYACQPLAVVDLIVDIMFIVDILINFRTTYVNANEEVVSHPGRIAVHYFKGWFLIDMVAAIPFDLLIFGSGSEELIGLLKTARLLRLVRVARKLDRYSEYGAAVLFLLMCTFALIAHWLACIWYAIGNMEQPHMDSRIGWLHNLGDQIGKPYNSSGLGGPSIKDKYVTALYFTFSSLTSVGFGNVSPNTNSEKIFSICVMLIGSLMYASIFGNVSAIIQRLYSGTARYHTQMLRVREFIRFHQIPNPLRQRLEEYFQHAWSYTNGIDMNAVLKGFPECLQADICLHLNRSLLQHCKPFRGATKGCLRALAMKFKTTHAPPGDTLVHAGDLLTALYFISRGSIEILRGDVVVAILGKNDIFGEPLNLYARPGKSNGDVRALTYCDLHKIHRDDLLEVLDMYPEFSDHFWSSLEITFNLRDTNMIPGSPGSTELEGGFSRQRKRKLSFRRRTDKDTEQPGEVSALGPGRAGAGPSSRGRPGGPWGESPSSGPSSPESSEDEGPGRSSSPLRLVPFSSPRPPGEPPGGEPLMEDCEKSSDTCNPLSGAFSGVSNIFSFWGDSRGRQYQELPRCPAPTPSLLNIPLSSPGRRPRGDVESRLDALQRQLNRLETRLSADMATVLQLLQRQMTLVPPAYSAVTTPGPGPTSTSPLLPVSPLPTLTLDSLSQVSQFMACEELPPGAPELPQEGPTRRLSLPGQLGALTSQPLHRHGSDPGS
How it was run: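 First, 1000 cells per well are seeded and cultured overnight at 37 C. Next, FluxOR II dye is loaded for 1 h at room temperature, protected from light. After 10 more minutes, stimulus is added and fluorescence is read.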

[15] = target: Cytochrome P450 3A4 (Homo sapiens) (UniProt P08684); test: Cytochrome P450 Family 3 Subfamily A Member 4 (CYP3A4) small molecule antagonists: luciferase reporter qHTS assay (AID 1671201); note: nearly all actives have a fitted effect of over 50% in size; note: potency is the fitted concentration of half-maximal effect; for activity change, negative = inhibition: series mostly up to about 120 µM
Cytochrome P450 3A4 (Homo sapiens), sequence (P08684 whole entry, looked up): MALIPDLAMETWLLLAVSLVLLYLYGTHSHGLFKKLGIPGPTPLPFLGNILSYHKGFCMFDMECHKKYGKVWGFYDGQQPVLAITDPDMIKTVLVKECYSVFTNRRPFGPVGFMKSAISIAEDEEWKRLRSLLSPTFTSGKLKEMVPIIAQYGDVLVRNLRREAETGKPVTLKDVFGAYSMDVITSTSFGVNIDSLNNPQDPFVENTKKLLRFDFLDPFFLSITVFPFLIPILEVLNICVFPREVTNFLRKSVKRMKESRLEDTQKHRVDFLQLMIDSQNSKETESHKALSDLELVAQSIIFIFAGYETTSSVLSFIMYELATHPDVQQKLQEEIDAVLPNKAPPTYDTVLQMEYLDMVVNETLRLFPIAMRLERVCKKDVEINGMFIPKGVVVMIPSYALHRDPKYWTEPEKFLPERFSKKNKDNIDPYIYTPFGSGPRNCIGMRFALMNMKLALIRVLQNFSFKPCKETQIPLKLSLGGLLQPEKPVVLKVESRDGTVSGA
How it was run: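 Enzyme and proluciferin substrate are mixed with test chemicals for 10 min, then NADPH regeneration system drives turnover for 1 h at room temperature. A detection reagent halts the reaction; luminescence after 20 min gives relative activity.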

[16] = target: Cytochrome P450 2C19 (Homo sapiens) (UniProt P33261); test: Cytochrome P450 Family 2 Subfamily C Member 19 (CYP2C19) small molecule antagonists: luciferase reporter qHTS assay (AID 1671197); note: nearly all actives have a fitted effect of over 65% in size; note: potency is the fitted concentration of half-maximal effect; for activity change, negative = inhibition: series mostly up to about 120 µM
Cytochrome P450 2C19 (Homo sapiens), sequence (P33261 whole entry, looked up): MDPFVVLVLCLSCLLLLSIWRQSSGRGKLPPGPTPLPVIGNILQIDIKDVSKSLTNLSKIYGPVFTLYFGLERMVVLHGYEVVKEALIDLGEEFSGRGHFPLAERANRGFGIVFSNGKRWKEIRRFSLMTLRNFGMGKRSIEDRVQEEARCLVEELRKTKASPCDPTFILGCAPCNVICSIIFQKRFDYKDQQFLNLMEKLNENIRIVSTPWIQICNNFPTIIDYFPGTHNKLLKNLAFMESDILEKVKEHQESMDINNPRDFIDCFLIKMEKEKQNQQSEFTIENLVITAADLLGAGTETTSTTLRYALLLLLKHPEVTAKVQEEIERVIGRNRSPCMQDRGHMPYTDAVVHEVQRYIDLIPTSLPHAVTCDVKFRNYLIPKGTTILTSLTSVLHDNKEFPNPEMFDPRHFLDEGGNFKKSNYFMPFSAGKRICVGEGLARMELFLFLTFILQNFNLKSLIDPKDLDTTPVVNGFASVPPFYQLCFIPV
How it was run: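 Light output is proportional to CYP2C19 activity: proluciferin substrate is converted to luciferin, then detected by a luciferin detection reagent that also stops the 1 h, 37C NADPH-driven reaction. Ketoconazole serves as positive control.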
% is set by controls: 0 for no effect and ±100 for the full control effect.

C(CCOCC1CO1)COCC1CO1 (centres undefined)
inactive: Potency [1] | Potency [2] | Potency [3] | Potency [4] | Potency [5] | Potency [6] | Potency [7] | Potency [8] | Potency [9] | Potency [10] | Potency [11] | Potency [12] | Potency [13] | Potency [14] | Potency [15]

CC(C)COP(=O)(OCC(C)C)OCC(C)C
inactive: Potency [1] | Potency [2] | Potency [3] | Potency [4] | Potency [5] | Potency [6] | Potency [7] | Potency [8] | Potency [9] | Potency [10] | Potency [11] | Potency [16] | Potency [12] | Potency [14]

CCNc1nc(NC(C)C)nc(OC)n1
active: Potency [6] 27.3 µM | Potency [13] 25.2 µM
inactive: Potency [1] | Potency [2] | Potency [3] | Potency [4] | Potency [5] | Potency [7] | Potency [8] | Potency [9] | Potency [10] | Potency [11] | Potency [12] | Potency [14]

CC(CC(C#N)(c1ccccc1)c1ccccc1)N(C)C (centres undefined)
active: Potency [1] 48.3 µM | Potency [11] 11.2 µM | Potency [14] 27.4 µM
inactive: Potency [2] | Potency [3] | Potency [4] | Potency [5] | Potency [6] | Potency [7] | Potency [8] | Potency [9] | Potency [10] | Potency [12] | Potency [13]

Cc1cnc[nH]1
inactive: Potency [1] | Potency [2] | Potency [3] | Potency [4] | Potency [5] | Potency [6] | Potency [7] | Potency [8] | Potency [9] | Potency [10] | Potency [16] | Potency [14]
active: Potency [11] 34.2 µM

CCCSP(=O)(OCC)Oc1ccc(Br)cc1Cl (centres undefined)
active: Potency [6] 29.7 µM | Potency [7] 6.88 µM | Potency [8] 3.87 µM | Potency [9] 0.866 µM | Potency [10] 2.74 µM | Potency [11] 15.4 µM | Potency [16] 3.45 µM | Potency [12] 10.9 µM | Potency [13] 4.34 µM
inactive: Potency [1] | Potency [2] | Potency [3] | Potency [4] | Potency [5] | Potency [15]

CC(Cl)(Cl)[N+](=O)[O-]
inactive: Potency [1] | Potency [2] | Potency [3] | Potency [4] | Potency [5] | Potency [6] | Potency [7] | Potency [8] | Potency [9] | Potency [10] | Potency [11] | Potency [16] | Potency [12] | Potency [13] | Potency [14] | Potency [15]

O=CNC(N1CCN(C(NC=O)C(Cl)(Cl)Cl)CC1)C(Cl)(Cl)Cl (centres undefined)
active: Potency [6] 27.3 µM | Potency [11] 31.7 µM | Potency [16] 7.96 µM | Potency [12] 35.6 µM | Potency [15] 7.96 µM
inactive: Potency [1] | Potency [2] | Potency [3] | Potency [4] | Potency [5] | Potency [7] | Potency [8] | Potency [9] | Potency [10] | Potency [14]

O=[N+]([O-])c1cccc2c([N+](=O)[O-])cccc12
inactive: Potency [1] | Potency [2] | Potency [3] | Potency [4] | Potency [5] | Potency [6] | Potency [7] | Potency [8] | Potency [9] | Potency [10]
active: Potency [11] 11.3 µM | Potency [16] 22.6 µM | Potency [12] 40.1 µM | Potency [13] 1.01 µM | Potency [14] 24.7 µM | Potency [15] 31.9 µM

CC1=C(C(=O)O)N2C(=O)[C@@H](N)[C@H]2SC1
inactive: activity change, negative = cytotoxicity [1] 20.6% [at 19 µM] | caspase activation [2] -0.113% [at 19 µM] | activity change, negative = cytotoxicity [3] 7.27% [at 19 µM] | caspase-3/7 activation [4] 0.154% [at 19 µM] | activity change, negative = cytotoxicity [5] 0.509% [at 19 µM] | activation [6] -3.97% [at 19 µM] | activity, negative = inhibition [7] 0.304% [at 23.6 µM] | activity change, negative = inhibition [8] 0.693% [at 23.6 µM] | activity change, negative = inhibition [9] 0.138% [at 23.8 µM] | activity change, negative = inhibition [10] 2.02% [at 23.6 µM] | activity change, negative = inhibition [11] -15.2% [at 23.6 µM] | activity change, negative = inhibition [16] -10.3% [at 23.6 µM] | activity change, negative = inhibition [12] 5.86% [at 23.6 µM] | activity change, negative = inhibition [13] 13% [at 23.6 µM] | activity change, negative = inhibition [14] 3.94% [at 15.8 µM] | activity change, negative = inhibition [15] 11.3% [at 23.6 µM]

CC(=O)CCc1ccc2c(c1)OCO2
inactive: Potency [1] | Potency [2] | Potency [3] | Potency [4] | Potency [5] | Potency [6] | Potency [7] | Potency [8] | Potency [9] | Potency [10] | Potency [14]
active: Potency [16] 35.6 µM | Potency [12] 31.7 µM | Potency [15] 22.4 µM

ClCCOCOCCCl
inactive: Potency [1] | Potency [2] | Potency [3] | Potency [4] | Potency [5] | Potency [6] | Potency [7] | Potency [8] | Potency [9] | Potency [10] | Potency [11] | Potency [12] | Potency [14] | Potency [15]

CCCCOC(=O)[C@@H](C)Oc1ccc(Oc2ccc(C#N)cc2F)cc1
active: Potency [16] 19.9 µM | Potency [12] 7.92 µM | Potency [14] 4.34 µM
inactive: Potency [1] | Potency [2] | Potency [3] | Potency [4] | Potency [5] | Potency [6] | Potency [7] | Potency [8] | Potency [9] | Potency [10]
